# According to PubChem BioAssay (NCATS):
# Results filed as inconclusive are left out. Where a call stands in place of a potency, no number is given. Activity calls are given as the source filed them. Calls follow the shape of the dose curve; as a rule, active = well fitted inhibition curve with a large enough effect; inconclusive = small, poorly fitted or top-dose-only effect; inactive = flat fitted curve, though single readings scatter.
# Target: Calcium and integrin-binding protein 1 (Homo sapiens) (UniProt Q99828)
# Sequence (Q99828 whole entry, looked up): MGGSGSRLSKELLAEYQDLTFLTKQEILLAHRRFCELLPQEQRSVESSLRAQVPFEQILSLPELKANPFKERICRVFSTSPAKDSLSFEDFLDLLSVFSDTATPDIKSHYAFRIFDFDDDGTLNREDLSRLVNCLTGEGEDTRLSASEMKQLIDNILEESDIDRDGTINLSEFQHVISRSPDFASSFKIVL
# Assay: Primary qHTS for Identification of Calcium Integrin Binding Protein 1 (CIB1) Competitor (AID 1508620);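 also: GST tagged CIB1 binding a fluorescein labelled alphaIIb integrin peptide tracer; top concentration of the series differs between compounds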
# Conditions: CIB1-GST / FITC-alphaIIb peptide fluorescence polarization; series mostly up to 114 µM
# Outline: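 CIB1-GST (1 uM final) and compound incubated 15 min at room temperature before adding FITC-alphaIIb peptide tracer (100 nM final). Competition for binding read by fluorescence polarization (ex 480, em 540) after another 15 min at room temperature.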
row,SMILES,Potency
1,Cn1c(SCC(=O)c2cc3ccccc3o2)nnc1-c1ccccc1,inactive
2,COc1ccc(OC)c(C2=Nn3c(nnc3-c3ccccc3O)SC2)c1,inactive
3,O=c1cc(CN2CCCN(c3ccc(C(F)(F)F)cn3)CC2)nc2ccccn12,inactive
4,Cc1cccc(CNc2ccnc(-c3cccc(C(F)(F)F)c3)n2)c1,inactive
5,Cc1cc(C)nc(NC(=S)N2CCN(c3cc(Br)cc(C(F)(F)F)c3)CC2)c1,inactive
6,Cc1ccc(OCCn2c(CCNC(=O)c3cccc(NC(=O)OC(C)(C)C)c3)nc3ccccc32)cc1,inactive
7,Cc1ccc(NS(=O)(=O)c2cc3c(cc2-c2ccccc2)NC(=O)CO3)cc1C,inactive
8,CCOc1ccc(CCNC(=O)c2cc3ccccc3n2Cc2ccc(Cl)c(F)c2)cc1OCC,inactive
9,Clc1ccccc1-c1ccc2ncnc(NCc3cccs3)c2c1,inactive
10,O=C1CCc2cc(S(=O)(=O)Nc3cccc(B(O)O)c3)ccc2N1,inactive
11,CC(C)(C)OC(=O)Cc1nnc(C(C(=O)OCc2ccccc2)c2ccccc2)o1 (configuration not stated),inactive
12,O=[N+]([O-])c1cc(C(F)(F)F)ccc1N1CCN(C(=S)Nc2cc(Cl)ccn2)CC1,inactive
13,O=c1c2ccccc2nc2sc(Nc3ccc(F)cc3)nn12,inactive
14,NC(=O)C1CCN(c2nc(-c3cccc4ccccc34)cs2)CC1,inactive
15,O=C(Nc1ccc(Br)c(Br)c1)Nc1nnc(-c2cccnc2)s1,inactive
16,CC(=O)c1ccc(NC(=O)c2cnn3c(C)cc(C)nc23)cc1,inactive
17,O=S(=O)(c1ccc(F)cc1)N1CCN(S(=O)(=O)c2ccc3c(c2)OCCO3)CC1,inactive
18,Cc1ccc(NC(=O)CN2C(=O)N/C(=C\c3cccn3-c3ccc(P(=O)(O)O)cc3)C2=O)cc1,inactive
19,CC(C)(C)OC(=O)Cc1nnc(-c2cc3ccccc3[nH]2)s1,inactive
20,Cc1ccnc(NCc2ccc(O)c3ncccc23)c1,inactive
21,CCOC(=O)C1CCN(C(=O)C2(NC(=O)Nc3ccccc3Cl)CC2)CC1,inactive
22,COc1ccc(-c2ccc3ncnc(N(C)Cc4csc(C)n4)c3c2)cc1OC,inactive
